{"source": "PubChem BioAssay AID1220", "about": "(Sanford-Burnham Center for Chemical Genomics, 2008)", "note": "About 1,300 (0.68%) of roughly 190,000 compounds were called active. Rule as the data show it: active = inhibition above about 50%; inactive = the rest. This excerpt belongs to a sample that is enriched for actives."}
{"target": "Mannose-6-phosphate isomerase (Homo sapiens) (UniProt P34949)", "sequence (P34949 whole entry, looked up)": "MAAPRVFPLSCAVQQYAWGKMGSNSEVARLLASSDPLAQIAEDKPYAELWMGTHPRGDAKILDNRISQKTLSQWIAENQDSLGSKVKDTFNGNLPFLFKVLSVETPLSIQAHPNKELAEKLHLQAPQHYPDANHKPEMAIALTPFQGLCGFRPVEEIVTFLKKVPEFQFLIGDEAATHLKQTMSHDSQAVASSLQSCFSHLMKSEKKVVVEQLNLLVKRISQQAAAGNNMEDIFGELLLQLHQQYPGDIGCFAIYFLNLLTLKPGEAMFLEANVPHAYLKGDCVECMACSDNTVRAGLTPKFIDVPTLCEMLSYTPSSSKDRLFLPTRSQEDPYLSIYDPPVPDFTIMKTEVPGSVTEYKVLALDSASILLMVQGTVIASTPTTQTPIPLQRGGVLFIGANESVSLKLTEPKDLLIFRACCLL", "experiment": "MPI inhibition at elevated mannose 6-phosphate – biochemical, fluorescence intensity, high mannose 6-phosphate, primary screen (AID 1220)", "settings": "recombinant PMI enzyme, coupled fluorescence intensity; at 20 µM; stronger effect = higher value"}
{"smiles": "COc1ccc(S(=O)(=O)NCCCCNS(=O)(=O)c2ccc(OC)cc2)cc1", "inhibition": "1.1% (inactive)"}
{"smiles": "Cc1nn(CC(=O)Nc2sc3c(c2C#N)CCC(C(C)(C)C)C3)c(C)c1[N+](=O)[O-]", "note": "(stereo not drawn)", "inhibition": "21% (inactive)"}
{"smiles": "Oc1ccc(/C=N\\Nc2cc(N3CCOCC3)nc(N3CCOCC3)n2)c(O)c1", "inhibition": "61.1% (active)"}
{"smiles": "O=S(=O)(c1ccccc1)N1CCN=C1SCc1ccc(Cl)cc1", "inhibition": "51.5% (active)"}
{"smiles": "O=C(NC1=NCCS1)c1cccc(S(=O)(=O)N2CCCCC2)c1", "inhibition": "7.1% (inactive)"}
{"smiles": "CCCNC(=O)c1ccc2nc(-c3ccccc3)c(-c3ccccc3)nc2c1", "inhibition": "11.1% (inactive)"}
{"smiles": "Cc1ccc(NC(=O)c2ccn(C)n2)c(Br)c1", "inhibition": "6% (inactive)"}
{"smiles": "CCC(=O)Nc1cccc(NC(=O)CSc2nnc(-c3ccc(NS(C)(=O)=O)cc3)n2CC)c1", "inhibition": "-2.3% (inactive)"}
{"smiles": "COc1cc(-c2nc3ccccn3c2/N=C/c2cccc(OC)c2O)ccc1O", "inhibition": "61.6% (active)"}
{"smiles": "CNC(=O)c1ccc(-c2sc3nc(N4CCOCC4)c4c(c3c2N)CCCC4)o1", "inhibition": "55.4% (active)"}
{"smiles": "Cc1cccc2cn[nH]c12", "inhibition": "-8.9% (inactive)"}
{"smiles": "CCc1[nH]c(=O)[nH]c1C(C)S(=O)(=O)c1ccc(C)cc1", "note": "(stereo not drawn)", "inhibition": "70.3% (active)"}
{"smiles": "CC(=O)N1C(c2ccccc2)CC(=O)OC1c1ccc2c(c1)OCO2", "note": "(stereo not drawn)", "inhibition": "9.9% (inactive)"}
{"smiles": "COc1cc(-c2n[nH]c(=S)n2-c2cc(C(F)(F)F)ccc2Cl)cc(OC)c1OC", "inhibition": "8.8% (inactive)"}
{"smiles": "CC(C)C(=O)NC(Nc1cccc2cccnc12)C(Cl)(Cl)Cl", "note": "(stereo not drawn)", "inhibition": "41.4% (inactive)"}
{"smiles": "CCCc1cc(=O)oc2c(C)c3occ(C)c3cc12", "inhibition": "2.8% (inactive)"}
{"smiles": "O=C(OCCOCCN=C1NS(=O)(=O)c2ccccc21)C1CC(=O)N(c2ccccc2)C1", "note": "(stereo not drawn)", "inhibition": "-2.6% (inactive)"}
{"smiles": "CCNC(=S)Nc1scc(-c2ccccc2)c1C(=O)OCC", "inhibition": "52.2% (active)"}
{"smiles": "COc1cc(NC(=O)NS(=O)(=O)c2ccc(C)cc2)cc(OC)c1", "inhibition": "41% (inactive)"}
{"smiles": "COc1cccc(=O)c2c(C)n(-c3ccc(C(=O)O)cc3)c(C)c12", "inhibition": "-16.3% (inactive)"}
{"smiles": "COc1ccccc1N/C=C1/Sc2cc(Cl)ccc2NC1=O", "inhibition": "3% (inactive)"}
{"smiles": "Cn1nnc2cc(C(=O)N3CCCCCC3)ccc21", "inhibition": "0.1% (inactive)"}
{"smiles": "Cc1ccc2c(c1)nnn2C1CCN(S(=O)(=O)c2ccc(C(=O)O)cc2)CC1", "inhibition": "3.6% (inactive)"}
{"smiles": "COc1ccc(S(=O)(=O)Nc2cc3c(C(C)=O)c(C)oc3c3ccccc23)cc1", "inhibition": "-0.8% (inactive)"}
{"smiles": "Cc1ccc(NC2=C(NCCO)C(=O)c3ccccc3C2=O)cc1", "inhibition": "47.8% (inactive)"}
{"smiles": "CCOC(=O)/C(C(=O)Nc1ccc(Br)cc1)=C1/NC(C)(C)Cc2ccccc21", "inhibition": "3.4% (inactive)"}
{"smiles": "N#Cc1ccc(OCC(=O)NCC2(N3CCCCC3)CCCCC2)cc1", "inhibition": "-10.6% (inactive)"}
{"smiles": "CCOc1cc(N2CCCC2)ccc1[N+](=O)[O-]", "inhibition": "53.4% (active)"}
{"smiles": "COc1cc(NC(=O)CSc2nc(C)c(C)c(C)n2)c(C)cc1[N+](=O)[O-]", "inhibition": "-6.6% (inactive)"}
{"smiles": "CCn1c(=O)cc(SCC(=O)N2CCN(C)CC2)c2ccccc21", "inhibition": "-10.8% (inactive)"}
{"smiles": "CCN(CC)c1ccc(/C=N/NS(=O)(=O)c2cccc([N+](=O)[O-])c2)cc1", "inhibition": "-83.2% (inactive)"}
{"smiles": "Cc1nc2ccc(NC(=O)NCCO)cc2s1", "inhibition": "3.3% (inactive)"}
{"smiles": "CCOC(=O)Nc1ccc(Oc2ccccc2)cc1", "inhibition": "4.8% (inactive)"}
{"smiles": "COc1ccc(C(c2sc3nc(C)nn3c2O)N2CCCCC2)cc1", "note": "(stereo not drawn)", "inhibition": "4.3% (inactive)"}
{"smiles": "COc1cccc(NC(=S)N(Cc2ccc(Cl)cc2)Cc2ccc(C(=O)O)cc2)c1", "inhibition": "-30.6% (inactive)"}
{"smiles": "N#C/C(=C\\c1ccc(-c2ccccc2[N+](=O)[O-])o1)C(=O)N1CCOCC1", "inhibition": "45.8% (inactive)"}
{"smiles": "Cc1sc2ncnc(SCC(=O)N3CCN(C(=O)c4ccco4)CC3)c2c1C", "inhibition": "6.2% (inactive)"}
{"smiles": "COc1ccc(-n2cnc3cc([N+](=O)[O-])ccc32)cc1", "inhibition": "3.2% (inactive)"}
{"smiles": "COc1ccc(NC(=O)CSc2nc3c(c(=O)n2-c2ccccc2)SCC3)c(OC)c1", "inhibition": "2.7% (inactive)"}
{"smiles": "O=c1c(N2CCOCC2)nsnc1N1CCOCC1", "inhibition": "53.3% (active)"}
{"smiles": "Oc1ccc2ccccc2c1C=Nc1ccc(N2CCOCC2)cc1", "inhibition": "29% (inactive)"}
{"smiles": "Nc1cc2c(cc1[N+](=O)[O-])OCCOCCOCCO2", "inhibition": "19.7% (inactive)"}
{"smiles": "O=S(=O)(/N=C/c1c(O)ccc2ccccc12)c1cccs1", "inhibition": "27.7% (inactive)"}
{"smiles": "COc1cc(SC)ccc1C(=O)N1CCN(c2ccc(O)cc2)CC1", "inhibition": "55.8% (active)"}
{"smiles": "COc1cc(/C(C)=N/Nc2ccc(C(=O)O)cc2)cc(OC)c1OC", "inhibition": "-109% (inactive)"}
{"smiles": "Cc1cc(NC(=O)c2ccccc2F)n(-c2nc3ccccc3[nH]2)n1", "inhibition": "-1.3% (inactive)"}
{"smiles": "CC(=O)Nc1ccc(NC(=O)CCC(=O)OCC(=O)c2ccc(C)c([N+](=O)[O-])c2)cc1", "inhibition": "-5.6% (inactive)"}
{"smiles": "Cc1ncoc1C(=O)Nc1ccccc1-c1ccccc1", "inhibition": "-4.1% (inactive)"}
{"smiles": "CC(C)(C)NC(=O)NC(=O)CN1CCN(c2ccccc2)CC1", "inhibition": "-4.3% (inactive)"}
{"smiles": "CCOc1ccc(OCCCCNC(C)(C)C)cc1", "inhibition": "58.8% (active)"}
{"smiles": "CCOC(=O)Cc1csc(SCC(=O)NC2CCCC(C)C2C)n1", "note": "(stereo not drawn)", "inhibition": "-3.7% (inactive)"}
{"smiles": "CNc1ccc(/C=C(\\C#N)c2ccccn2)cc1[N+](=O)[O-]", "inhibition": "-3.1% (inactive)"}
{"smiles": "Cc1nc2cc(NCc3nc4ccccc4n3Cc3ccccc3)ccc2n1C", "inhibition": "20% (inactive)"}
{"smiles": "Cc1cc(C)c(C(=O)COc2cccnc2[N+](=O)[O-])cc1C", "inhibition": "24.3% (inactive)"}
{"smiles": "Cc1nnc(C)c2c(C)n(C(c3ccccc3)c3ccccc3)c(C)c12", "inhibition": "8% (inactive)"}
{"smiles": "Oc1ccc(-c2csc(-c3c[nH]c4ccccc34)n2)c(O)c1", "inhibition": "-4.2% (inactive)"}
{"smiles": "COC(=O)/C=C(\\C)NC(=O)c1ccc(F)cc1", "inhibition": "12.4% (inactive)"}
{"smiles": "N#Cc1cccc(N=Cc2c(O)ccc3ccccc23)c1", "inhibition": "64.6% (active)"}
{"smiles": "Cc1ccc(/C=C/C(=O)N2CC(=O)Nc3ccccc32)o1", "inhibition": "1.3% (inactive)"}
{"smiles": "CN(C)c1nc(N)nc(-c2nc3ccccc3s2)n1", "inhibition": "6.8% (inactive)"}
{"smiles": "O=C(C[n+]1ccc(-c2cc(C(=O)Nc3cccc(C(F)(F)F)c3)c3ccccc3n2)cc1)c1cccc([N+](=O)[O-])c1", "inhibition": "-6.2% (inactive)"}
{"smiles": "Cc1cc2n(n1)SC(Nc1cccc3ccccc13)N2", "note": "(stereo not drawn)", "inhibition": "54.1% (active)"}
{"smiles": "CCN1CCc2c(C#N)c(N3CCOCC3)nc(N3CCOCC3)c2C1", "inhibition": "-3% (inactive)"}
{"smiles": "Cc1nc2c3cc(F)ccc3n(Cc3ccccc3)c2s1", "inhibition": "32.5% (inactive)"}
{"smiles": "OC(CNc1ccccc1)Cn1ccc2ccccc21", "note": "(stereo not drawn)", "inhibition": "7.5% (inactive)"}
{"smiles": "CC1CCCCC1NCC(=O)NCc1ccc(F)cc1", "note": "(stereo not drawn)", "inhibition": "-10.5% (inactive)"}
{"smiles": "Cc1noc(C)c1COC(=O)COc1ccc(C#N)cc1", "inhibition": "-4.4% (inactive)"}
{"smiles": "COc1ccc(CN(Cc2cc3cc(OC)c(OC)cc3[nH]c2=O)C(=O)NC2CCCCC2)cc1", "inhibition": "0.5% (inactive)"}
{"smiles": "O=C(Oc1c(CN2CCOCC2)cc(Cl)c2cccnc12)c1ccccc1Cl", "inhibition": "57.1% (active)"}
{"smiles": "COc1ccc2nc(NC(=O)Nc3cccc4ccccc34)sc2c1", "inhibition": "58.6% (active)"}
{"smiles": "Nc1ccc(CCS(N)(=O)=O)cc1", "inhibition": "-2.1% (inactive)"}
{"smiles": "COc1ccccc1C(=O)OCC(=O)Nc1ccc(Cl)cn1", "inhibition": "6.1% (inactive)"}
{"smiles": "N#CC1=C2SCN(Cc3ccccc3)CN2C(=O)CC1c1ccc2c(c1)OCO2", "note": "(stereo not drawn)", "inhibition": "47.4% (inactive)"}
{"smiles": "CC1=C(C)/C(=N\\OS(=O)(=O)c2ccccc2)C=CC1=O", "inhibition": "49% (inactive)"}
{"smiles": "CCOC(=O)C(Cc1c(F)cccc1Cl)c1ccnc2nc(N)nn12", "note": "(stereo not drawn)", "inhibition": "64.8% (active)"}
{"smiles": "CC(=O)NC(c1ccc(C)cc1)c1cc([N+](=O)[O-])c2cccnc2c1O", "note": "(stereo not drawn)", "inhibition": "64.9% (active)"}
{"smiles": "CCN1CCCc2cc(CN(CCN3CCOCC3)C(=S)Nc3ccc(OC)c(OC)c3)ccc21", "inhibition": "22.3% (inactive)"}
{"smiles": "C=CCc1cc(/C=C2/NC(=S)NC2=O)cc(OC)c1O", "inhibition": "15.3% (inactive)"}
{"smiles": "COc1ccc(N2CCN(C(=O)c3cccc(F)c3)CC2)c([N+](=O)[O-])c1", "inhibition": "11.8% (inactive)"}
{"smiles": "CN(C(=O)c1ccccc1)c1ccc(OCC(=O)NC2CCS(=O)(=O)C2)cc1", "note": "(stereo not drawn)", "inhibition": "11.6% (inactive)"}
{"smiles": "N#Cc1c(N)n(CCNC(=O)c2ccc(Cl)cc2)c2nc3ccccc3nc12", "inhibition": "16.9% (inactive)"}
{"smiles": "C/C(CCc1ccco1)=N\\NC(=O)CNc1cccc2ccccc12", "inhibition": "56% (active)"}
{"smiles": "O=C(Nc1cccc(S(=O)(=O)N2CCCCC2)c1)c1ccc(OCC2CCCO2)cc1", "note": "(stereo not drawn)", "inhibition": "2.6% (inactive)"}
{"smiles": "COc1cc(C2C(C#N)=C(N)Oc3c2ccc2ccccc32)ccc1OCC(=O)Nc1ccc(C)cc1", "note": "(stereo not drawn)", "inhibition": "24.1% (inactive)"}
{"smiles": "CC(C)C(O)(C#CCN1CCCCC1)C(C)C", "inhibition": "2.1% (inactive)"}
{"smiles": "CCN(CC)c1nc(-c2ccccn2)nc(-c2ccccc2)c1C#N", "inhibition": "-5.4% (inactive)"}
{"smiles": "Oc1c(C2=NCCNC(C(F)(F)F)=C2)ccc2ccccc12", "inhibition": "54.4% (active)"}
{"smiles": "Cc1ccc(-n2nc3ccc(N)cc3n2)cc1", "inhibition": "31.3% (inactive)"}
{"smiles": "COc1ccc(-c2ccc(/C=N/N3C(=O)C4C5C=CC(C6CC56)C4C3=O)o2)c([N+](=O)[O-])c1", "note": "(stereo not drawn)", "inhibition": "42.2% (inactive)"}
{"smiles": "Nc1ccc(Br)cc1C(=O)O", "inhibition": "1.2% (inactive)"}
{"smiles": "O=C1CCCC(O)=C1C=NCc1ccccc1", "inhibition": "-2.2% (inactive)"}
{"smiles": "O=C(/C=C/c1c[nH]c2ccccc12)c1ccccc1", "inhibition": "52.5% (active)"}
{"smiles": "Cc1ccc2c(c1)C(O)(CC(=O)c1ccc(C)s1)C(=O)N2", "note": "(stereo not drawn)", "inhibition": "4.5% (inactive)"}
{"smiles": "Cc1cc2c(C)cc(=O)oc2c2c1NCCC2", "inhibition": "12.6% (inactive)"}
{"smiles": "COc1cc(C2=NOC(C(=O)N3CCCCCC3)C2)cc(OC)c1OC", "note": "(stereo not drawn)", "inhibition": "-5.6% (inactive)"}
{"smiles": "COc1cc(-c2nnc(SCC(=O)OC3CCCCC3)o2)cc(OC)c1OC", "inhibition": "5.5% (inactive)"}
{"smiles": "CCCN(Cc1cc2ccc(C)cc2[nH]c1=O)C(=O)c1ccccn1", "inhibition": "11% (inactive)"}
{"smiles": "CC(=O)C1=C(C)OC(N)=C(C#N)C1c1ccncc1", "note": "(stereo not drawn)", "inhibition": "-5.8% (inactive)"}
